Laboratory results reported in PubChem BioAssay (NCI).
The panel holds about 83,000 compounds, 20% with a hit somewhere; the sample as a whole holds those more often.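 Interpretation: 100, growth as untreated; towards 0, rising growth inhibition; 0, no net growth; 0 to -100, cell death. Compounds scoring below 10 were considered active.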 Unmarked numbers belong to inactive results. Activity calls are given as the source filed them.

System: CAKI-1 renal
Assay: NCI-60 one-dose screen, 48 h (100 = growth as untreated, 0 = no growth, -100 = all killed)
Conditions: 10 µM unless noted
Method: Growth inhibition of the CAKI-1 human tumor cell line is measured as a screen for anti-cancer activity. Cells are grown in 96 well plates and exposed to the test compound for 48 hours. Compounds are tested at a single concentration, which is 10^-5 M for most compounds. The reported endpoint is percent growth (GI% or GIPRCNT), where numbers from 0 - 100% represent growth inhibition, and numbers from -100% - 0 represent cell death. For example, a value of 40 represents 60% growth inhibition. A value of 0 means no net growth occurred over the course of the experiment. A value of -40 indicates 40% of cells at the beginning of the experiment died by the end of the experiment. A value of -100 means all cells are dead at the end of the experiment.
NCI-60 Human Tumor Cell Lines Screen was performed using the standard one-dose NCI protocol, which is described in more detail at https://dtp.cancer.gov/discovery_development/nci-60/default.htm.
Compounds with GIPRCNT values below 10 were considered active. Activity score was based on GIPRCNT using the following formula: […]
Score is 0 for GIPRCNT values of 100 or above, 50 for GIPRCNT values of 0, and 100 for GIPRCNT values of -100.

Structure (SMILES) | growth
O=C(N/N=C/C=C\c1ccccc1)C(=O)N/N=C/C=C/c1ccccc1 | 105%
CC(C)(C)n1cc(-c2ccnc(NCCCNS(=O)(=O)c3ccc(C(F)(F)F)cc3)c2)c(-c2cccc(O)c2)n1 | 37.8%
C=C1C(=O)O[C@@H]2[C@@H]3O[C@@](C)(CC/C=C(\C)CCC[C@@H]2C)[C@H](O)C[C@@H]13 | 39%
O=C(Nc1ccc2c(c1)OCCO2)C(=O)c1c[nH]c2ccccc12 | 49.7%
O=[N+]([O-])c1ccc(C(c2ccccc2)c2ccccc2)cc1 | 83.1%
COc1ccc(C2C=C(c3ccc(OC)c(OC)c3)N=C3SC=C(C)N32)c(Br)c1 (stereo not given) | 99.9%
COc1cc(C2CC(c3ccc4c(c3)OCO4)=NN2C=O)cc(OC)c1OC (stereo not given) | 6.42% (active)
COc1cc([N+](=O)[O-])c2ncccc2c1O | 82.9%
COc1cc(-c2nn(-c3cccc(NC(=O)Nc4ccc(Cl)c(Cl)c4)c3)cc2-c2ccncc2)ccc1Cl | 16.8%
CC(C)(C)n1cc(-c2ccnc(NCCCNS(=O)(=O)c3ccccc3)c2)c(-c2cccc(O)c2)n1 | 52.9%
C=C1CCC2C(C)(CO)C(O)CCC2(C)C1C/C=C1/C(=O)OCC1Oc1ccccc1C (stereo not given) | 95.8%
Clc1ccccc1-c1nc2ccccc2[nH]1 | 77.5%
Fc1ccc(-c2nc(-c3nc4ncccc4[nH]3)cc3c2[nH]c2ccccc23)cc1F | 92.3%
CC(=O)Nc1ccc(/C=C/C(=O)c2ccccc2)cc1 | 104%
O=C1NN(C(=O)c2ccc(Cl)cc2)C(c2ccccc2)=N/C1=C\c1cn(-c2ccccc2)nc1-c1ccccc1 | 80.4%
Cc1cc(N/N=C/c2nc(-c3ccccc3)oc2C)c2cc(Br)ccc2n1 | 80%
CC12CCC3C4(C)COC(c5ccccc5Cl)OC4CCC3(C)C1CC(C1=CCOC1=O)O2 (stereo not given) | 56.1%
O=C(Nc1ccncc1)C(=O)c1cn(S(=O)(=O)c2ccc(Oc3ccccc3)cc2)c2ccccc12 | 57%
COc1ccc(/C=C2\N=C(c3ccccc3)N(C(=O)c3ccccc3O)NC2=O)cc1 | 97.9%
O=S(=O)(NCCNc1nccc(-c2c(-c3cccc(O)c3)nc3sccn23)n1)c1ccc(F)cc1 | 82.7%

Structure (SMILES) | growth
Cc1cc(C)n(-c2nnc3n2N=C(c2ccc(-c4ccccc4)cc2)CS3)n1 | 52.8%
CC(=O)Oc1cccc(S(=O)(=O)n2cc(C(=O)C(=O)Nc3ccncc3)c3ccccc32)c1 | 67.5%
NC1N=C(SCC(=O)N2CCN(c3cc4c(cc3F)c(=O)c(C(=O)O)cn4C3CC3)CC2)NC(=O)/C1=C/c1ccc(Cl)cc1 (stereo not given) | 91.2%
O=S(=O)(CC(O)(c1ccccc1)c1ccccc1)CC(O)(c1ccccc1)c1ccccc1 | 66.9%
CC(C)C(C(=O)NCCN1CCOCC1)N1C(=O)/C(=C/c2ccc(Br)cc2)SC1=S (stereo not given) | 97.9%
COc1ccc(C(=O)N2NC(=O)/C(=C/c3ccc(Br)cc3)N=C2c2ccccc2)cc1 | 96.9%
O=C(CSc1nc2ccccc2[nH]1)c1ccc(N2CCOCC2)cc1 | 99%
Clc1cc(Cl)cc(-c2ccc(-c3ccc(/C=N/NC4=NCCN4)cc3)s2)c1 | 58.4%
Cc1ccc(S(=O)(=O)NCCNc2nccc(-c3c(-c4cccc(N)c4)nc4sccn34)n2)cc1 | 81.8%
Cc1nc2ncccc2nc1Nc1ccc(S(=O)(=O)Nc2cncs2)cc1 | 84.1%
CCCCN(CCCC)c1ccc(C(=N)c2ccc(N(CCCC)CCCC)cc2)cc1 | -37.6% (active)
COc1ccc(-c2nc(SCCC(C)C)nc(Nc3ccc(F)c(Cl)c3)c2C#N)cc1 | 75.5%
COc1cc(Nc2nc(N[C@H]3CCCC[C@@H]3N)nc3cc[nH]c(=O)c23)cc(OC)c1 | 51.4%
Cc1csc(NC(c2ccc(Br)cc2)c2c(C)nc3ccccn23)n1 (stereo not given) | 80.8%
CC(C)(C)n1cc(-c2ccnc(NCCNS(=O)(=O)c3ccc(C(F)(F)F)cc3)c2)c(-c2cccc(O)c2)n1 | 65.9%
COc1ccc(C2=CC(c3cc(OC)c(OC)c(OC)c3)NC(=O)N2)cc1OC (stereo not given) | 5.82% (active)
CCOC(=O)C1CCNC(=O)C1=O (stereo not given) | 97.8%
CCCCC(CC)OC(=O)C(Br)CC (stereo not given) | 99%
OC(c1cc2cc(Br)ccc2c2cc(Br)ccc12)C1CCCCN1 (stereo not given) | -81% (active)
CC(=O)OC[C@]12CC[C@H]3[C@@H](C[C@H]4O[C@]45CC=CC(=O)[C@]35C)[C@]1(O)CC[C@@]2(O)[C@@](C)(O)C1CC(C)=C(C)C(=O)O1 (stereo not given in full) | -63.7% (active)
